The text below walks through data of PubChem BioAssay (EPA / NIEHS).

Activity calls are given as the source filed them. The calls were made as follows: active = hit-call score of the fitted dose curve at least 0.9, where 1 is the maximum; inactive = score below 0.9.

Conditions in all cases: mRNA level, 48 h; actives raise or lower the signal
Read-out in assay [1]: Early growth response protein 1 (EGR1) transcription factor, EGR1 (gene 1958)
The experiment in a line: LTEA_HepaRG_EGR1: Life Technologies and Expression Analysis (LTEA) Assay for Early growth response protein 1 (EGR1) transcription factor using HepaRG (AID 2283490). The gist of the method: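 Differentiated HepaRG cells in serum-free induction medium exposed 48 hours, duplicate, to 8 half-log concentrations up to 100 uM in 0.5% DMSO. EGR1 mRNA measured by TaqMan qRT-PCR, normalized to ACTB, GAPDH, POLR2A; bidirectional fit versus DMSO.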

Read-out in assay [2]: Ezrin (EZR), EZR (gene 7430)
In words: LTEA_HepaRG_EZR: Life Technologies and Expression Analysis (LTEA) Assay for Ezrin (EZR) using HepaRG (AID 2283491). The gist of the method:
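EZR transcript levels came from Fluidigm qRT-PCR and were normalized to three housekeeping genes after 48 h chemical exposure of HepaRG cells. Dosing used an 8-point half-log series with a 100 uM top concentration in 0.5% DMSO, tested in duplicate; both directions were fitted versus vehicle.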

Read-out in assay [3]: Cytochrome P450 3A7 (Homo sapiens) (UniProt P24462)
The experiment in a line: LTEA_HepaRG_CYP3A7: Life Technologies and Expression Analysis (LTEA) Assay for CYP3A7 using HepaRG (AID 2283492). The gist of the method: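 CYP3A7 transcript levels were read by TaqMan qRT-PCR on Fluidigm arrays after 48 h chemical exposure of human HepaRG cells, with housekeeping-gene normalisation. Eight half-log concentrations up to 100 uM in 0.5% DMSO were tested in duplicate.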

Read-out in a further assay: CYP3A5 (gene 1577)
In words: LTEA_HepaRG_CYP3A5: Life Technologies and Expression Analysis (LTEA) Assay for CYP3A5 using HepaRG (AID 2283493). The gist of the method: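 mRNA induction or loss of CYP3A5 assessed in HepaRG after 48 h dosing, 100 uM top concentration, duplicate wells; TaqMan qRT-PCR with ACTB, GAPDH, POLR2A normalization; 0.5% DMSO as negative control.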

Read-out in assay [4]: Fatty Acid-Binding Protein 1 (FABP1), FABP1 (gene 2168)
The experiment in a line: LTEA_HepaRG_FABP1: Life Technologies and Expression Analysis (LTEA) Assay for Fatty Acid-Binding Protein 1 (FABP1) using HepaRG (AID 2283494). The gist of the method:
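Differentiated human HepaRG cells exposed 48 h in serum-free induction medium to eight half-log concentrations up to 100 uM (0.5% DMSO), duplicate. FABP1 mRNA by qRT-PCR, normalised to ACTB, GAPDH, POLR2A; bidirectional fitting against DMSO.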

Read-out in assay [5]: Cytochrome P450 4A22 (Homo sapiens) (UniProt Q5TCH4)
The experiment in a line: LTEA_HepaRG_CYP4A22: Life Technologies and Expression Analysis (LTEA) Assay for Cytochrome P450 4A22 (CYP4A22) using HepaRG (AID 2283495). The gist of the method: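 HepaRG, 48 h post-plating -> serum-free induction medium; dosed 48 h, duplicate, 8 conc. (100 uM top, half-log), 0.5% DMSO. Readout: CYP4A22 mRNA by qRT-PCR, ACTB/GAPDH/POLR2A normalization; gain/loss fit relative to DMSO.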

Read-out in assay [6]: Cytochrome P450 7A1 (Homo sapiens) (UniProt P22680)
The experiment in a line: LTEA_HepaRG_CYP7A1: Life Technologies and Expression Analysis (LTEA) Assay for Cytochrome P450 7A1 (CYP7A1) using HepaRG (AID 2283496). The gist of the method: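 Gene expression endpoint in human HepaRG liver cells treated for 48 h with test chemicals (up to 100 uM, 0.5% DMSO). Values come from bidirectional concentration-response fitting versus DMSO.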

Read-out in assay [7]: Glutathione S-Transferase (GSTA2), GSTA2 (gene 2939)
In words: LTEA_HepaRG_GSTA2: Life Technologies and Expression Analysis (LTEA) Assay for Glutathione S-Transferase (GSTA2) using HepaRG (AID 2283497). Put shortly: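 Differentiated human HepaRG cells were exposed in duplicate for 48 h in serum-free induction medium, 8 points from 100 uM top in half-log steps, 0.5% DMSO. GSTA2 mRNA was measured by TaqMan qRT-PCR, normalized to ACTB, GAPDH and POLR2A; bidirectional fit versus DMSO.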

Read-out in assay [8]: Glutamate-cysteine ligase catalytic (GCLC), GCLC (gene 2729)
The experiment in a line: LTEA_HepaRG_GCLC: Life Technologies and Expression Analysis (LTEA) Assay for Glutamate-cysteine ligase catalytic (GCLC) using HepaRG (AID 2283498). Put shortly:
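Differentiated HepaRG cells exposed 48 h in serum-free induction medium, eight-point half-log series topping at 100 uM in 0.5% DMSO, duplicates. GCLC mRNA by qRT-PCR normalized to ACTB, GAPDH and POLR2A, fitted bidirectionally versus DMSO.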

Read-out in assay [9]: growth arrest and DNA damage 45 (GADD45G), GADD45G (gene 10912)
The experiment in a line: LTEA_HepaRG_GADD45G: Life Technologies and Expression Analysis (LTEA) Assay for growth arrest and DNA damage 45 (GADD45G) using HepaRG (AID 2283499). Put shortly: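 HepaRG, 48 h exposure, top 100 uM, half-log 8-point series, 0.5% DMSO vehicle, duplicates. Readout: GADD45G transcript by qRT-PCR (Fluidigm array), housekeeping-normalised (ACTB/GAPDH/POLR2A). Bidirectional curve fit vs DMSO baseline.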

Read-out in assay [10]: Glutathione S-transferase M3 (GSTM3), GSTM3 (gene 2947)
In words: LTEA_HepaRG_GSTM3: Life Technologies and Expression Analysis (LTEA) Assay for Glutathione S-transferase M3 (GSTM3) using HepaRG (AID 2283501). The gist of the method: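 qRT-PCR read-out of GSTM3 transcript, normalized to three housekeeping genes, from human HepaRG cells after 48 h chemical exposure. Eight-point half-log series, top 100 uM, 0.5% DMSO vehicle; gain or loss fitted relative to DMSO baseline.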

Read-out in assay [11]: Heat shock 70 kDa protein 1 (HSPA1A), gene 3303
The experiment in a line: LTEA_HepaRG_HSPA1A: Life Technologies and Expression Analysis (LTEA) Assay for Heat shock 70 kDa protein 1 (HSPA1A) using HepaRG (AID 2283502). The gist of the method: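 HSPA1A induction in human HepaRG liver cells is measured after 48 h of chemical treatment (100 uM maximum, 0.5% DMSO vehicle). Expression comes from qRT-PCR normalized to endogenous controls.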

Read-out in assay [12]: Hypoxia-inducible factor 1-alpha (Homo sapiens) (UniProt Q16665)
In words: LTEA_HepaRG_HIF1A: Life Technologies and Expression Analysis (LTEA) Assay for Hypoxia-inducible factor 1 (HIF1A) Trancription factor using HepaRG (AID 2283503). The gist of the method: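 HepaRG, 48 h exposure, 8-pt half-log series from 100 uM, 0.5% DMSO vehicle, duplicates. Readout: HIF1A transcript by qRT-PCR (Fluidigm array), housekeeping-normalised. Bidirectional curve fit vs DMSO baseline.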

Read-out in assay [13]: 3-Hydroxy-3-Methylglutaryl-CoA Synthase 2 (HMGCS2), HMGCS2 (gene 3158)
In words: LTEA_HepaRG_HMGCS2: Life Technologies and Expression Analysis (LTEA) Assay for 3-Hydroxy-3-Methylglutaryl-CoA Synthase 2 (HMGCS2) using HepaRG (AID 2283504). The gist of the method:
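qRT-PCR read-out of HMGCS2 transcript, normalised to three housekeeping genes, in HepaRG cells after 48 h chemical exposure. Eight-point curves from 100 uM, half-log dilutions, 0.5% DMSO vehicle; gain or loss fitted relative to DMSO baseline.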

Read-out in another assay: HGF (gene 3082)
In words: LTEA_HepaRG_HGF: Life Technologies and Expression Analysis (LTEA) Assay for Hepatocyte Growth Facto (HGF) using HepaRG (AID 2283505). Put shortly:
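HepaRG, 48 h dosing, 8-pt half-log series from 100 uM in 0.5% DMSO, duplicates. Readout: TaqMan qRT-PCR of HGF mRNA, housekeeping-normalized; bidirectional curve fit vs DMSO baseline.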

Read-out in assay [14]: Insulin Like Growth Factor 1 (IGF1), IGF1 (gene 3479)
In words: LTEA_HepaRG_IGF1: Life Technologies and Expression Analysis (LTEA) Assay for Insulin Like Growth Factor 1 (IGF1) using HepaRG (AID 2283506). Put shortly: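 Using human HepaRG liver cells, IGF1 transcript induction or suppression is measured 48 h after dosing across eight concentrations capped at 100 uM. Values derive from bidirectional concentration-response fitting with DMSO as baseline.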

Read-out in assay [15]: Intercellular Adhesion Molecule 1 (ICAM1), ICAM1 (gene 3383)
In words: LTEA_HepaRG_ICAM1: Life Technologies and Expression Analysis (LTEA) Assay for Intercellular Adhesion Molecule 1 (ICAM1) using HepaRG (AID 2283507). Put shortly:
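HepaRG, 48 h exposure, 8-pt half-log series from 100 uM, 0.5% DMSO vehicle, duplicates. Readout: TaqMan qRT-PCR mRNA, housekeeping-normalized (ACTB/GAPDH/POLR2A). Bidirectional curve fit vs DMSO baseline.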

Read-out in assay [16]: Insulin-like growth factor-binding protein 1 (IGFBP1), IGFBP1 (gene 3484)
In words: LTEA_HepaRG_IGFBP1: Life Technologies and Expression Analysis (LTEA) Assay for Insulin-like growth factor-binding protein 1 (IGFBP1) using HepaRG (AID 2283508). The gist of the method:
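qRT-PCR mRNA read-out (TaqMan, Fluidigm array), normalised to three housekeeping genes; HepaRG cells, 48 h exposure, 8-pt half-log series from 100 uM, 0.5% DMSO vehicle; bidirectional curve fit vs DMSO baseline.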

Read-out in assay [17]: Interleukin 6 (IL6), IL6 (gene 3569)
In words: LTEA_HepaRG_IL6: Life Technologies and Expression Analysis (LTEA) Assay for Interleukin 6 (IL6) using HepaRG (AID 2283509). Put shortly: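 HepaRG cells exposed in duplicate for 48 h to eight half-log concentrations, top 100 uM, in 0.5% DMSO serum-free induction medium. mRNA measured by qRT-PCR, normalized to ACTB, GAPDH and POLR2A. Bidirectional fit versus DMSO.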

Read-out in assay [18]: Glutamate-cysteine ligase regulatory (GCLM), GCLM (gene 2730)
In words: LTEA_HepaRG_GCLM: Life Technologies and Expression Analysis (LTEA) Assay for Glutamate-cysteine ligase regulatory (GCLM) using HepaRG (AID 2283500). The gist of the method: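 Human liver HepaRG cultures receive test chemicals for 48 hours at up to 100 uM in 0.5% DMSO. GCLM expression is measured by qRT-PCR and analysed for increases or decreases against vehicle.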

Hypoxia-inducible factor 1-alpha (Homo sapiens), sequence (Q16665 whole entry, looked up): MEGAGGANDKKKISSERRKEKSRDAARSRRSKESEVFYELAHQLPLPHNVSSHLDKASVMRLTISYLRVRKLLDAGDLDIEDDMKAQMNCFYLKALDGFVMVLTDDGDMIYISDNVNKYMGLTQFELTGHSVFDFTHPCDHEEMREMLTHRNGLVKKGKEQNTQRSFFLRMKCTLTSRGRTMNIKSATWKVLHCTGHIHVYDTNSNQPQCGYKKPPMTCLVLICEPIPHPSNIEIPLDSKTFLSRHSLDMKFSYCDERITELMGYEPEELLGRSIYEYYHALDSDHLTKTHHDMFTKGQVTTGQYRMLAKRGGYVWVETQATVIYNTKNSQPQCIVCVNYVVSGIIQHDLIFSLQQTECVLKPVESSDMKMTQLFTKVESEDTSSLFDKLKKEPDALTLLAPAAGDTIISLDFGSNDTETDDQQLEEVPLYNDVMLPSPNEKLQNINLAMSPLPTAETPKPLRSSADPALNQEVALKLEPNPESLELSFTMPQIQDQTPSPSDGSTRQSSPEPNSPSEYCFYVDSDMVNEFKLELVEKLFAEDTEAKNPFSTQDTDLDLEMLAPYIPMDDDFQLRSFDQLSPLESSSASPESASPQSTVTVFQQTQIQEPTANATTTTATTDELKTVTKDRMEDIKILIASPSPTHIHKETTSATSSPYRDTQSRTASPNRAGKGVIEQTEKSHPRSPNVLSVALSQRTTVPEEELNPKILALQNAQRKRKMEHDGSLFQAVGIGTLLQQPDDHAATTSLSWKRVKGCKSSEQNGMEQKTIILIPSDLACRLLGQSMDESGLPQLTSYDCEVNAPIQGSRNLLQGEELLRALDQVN
Cytochrome P450 3A7 (Homo sapiens), sequence (P24462 whole entry, looked up): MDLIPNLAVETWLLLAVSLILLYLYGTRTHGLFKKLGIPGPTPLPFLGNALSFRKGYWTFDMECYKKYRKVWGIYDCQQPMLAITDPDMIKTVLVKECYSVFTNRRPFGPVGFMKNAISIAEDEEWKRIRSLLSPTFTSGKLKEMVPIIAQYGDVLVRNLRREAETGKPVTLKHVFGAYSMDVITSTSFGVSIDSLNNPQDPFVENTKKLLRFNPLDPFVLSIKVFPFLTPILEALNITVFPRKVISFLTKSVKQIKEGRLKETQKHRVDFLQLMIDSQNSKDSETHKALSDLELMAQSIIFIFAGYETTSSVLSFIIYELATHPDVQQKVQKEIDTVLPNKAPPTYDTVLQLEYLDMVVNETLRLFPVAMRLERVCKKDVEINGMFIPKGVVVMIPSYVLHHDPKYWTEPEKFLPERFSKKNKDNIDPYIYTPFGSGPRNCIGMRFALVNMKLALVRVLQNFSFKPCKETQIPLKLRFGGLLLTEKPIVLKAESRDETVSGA

As usually defined, the AC50 is the midpoint of the concentration-response curve, whichever way the signal moves. Take `O=C(N[C@@H](c1ccccc1)[C@@H]1CCCCN1)c1cccc(C(F)(F)F)c1Cl`: the AC50 in assay [1] is 83.3 µM (active); with CYP3A5 (gene 1577), 90.6 µM (active); in assay [4] it was 33.2 µM (active); in [5], 23.1 µM (active); in [6], 21.3 µM (active); in assay [7] it was 76.6 µM (active). For the same compound, the AC50 was 82.8 µM (active) in assay [9]; 50 µM (active) in [11]; 69.4 µM (active) in assay [13]; 17.9 µM (active) in [14]; 61.9 µM (active) in [15]; 25.3 µM (active) in assay [16]. In addition, the AC50 in assay [17] was 85 µM (active). Further, the call (in assay [2]; in [3]; in [8]; in [10]; in [12]; in the assay with HGF (gene 3082)) was inactive.
Consider `NC1CCCCC1`, for which the compound was called inactive (in [1]; in assay [2]; in [3]; in the assay with CYP3A5 (gene 1577); in [4]; in assay [5]). Further, the compound was classed as inactive in [6], in [7], in assay [8], in assay [9], in assay [18] and in assay [11]. Moreover, the result (in [12]; in [13]; in the assay with HGF (gene 3082); in [15]; in [16]; in [17]) was inactive.
For the compound `NCCOCCOCCN`, the compound was classed as inactive (in assay [1]; in assay [2]; in [3]; in the assay with CYP3A5 (gene 1577); in assay [4]; in [5]). Also, the outcome in assay [6], in [7], in [8], in assay [9], in [18] and in [10] was inactive. In addition, the call (in assay [11]; in assay [12]; in [13]; in the assay with HGF (gene 3082); in [14]; in assay [15]) was inactive. Further, the outcome in assay [16] and in assay [17] was inactive.
